Sampled rows, rich in hits. Any-hit rate of the full collection: about 6.5%.
DPM-DC inhibit: blocks S. pneumoniae diphosphomevalonate decarboxylase. purified DPM-DC, PK/LDH coupled NADH fluorescence. calls only at 10 µM. hit rate 0.49% among 65,000;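 active = the 320 compounds with the highest percent inhibition in the single-dose primary screen, excluding strongly autofluorescent ones, cut at about 32% in these data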;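 note: kinetic rate of NADH fluorescence loss reporting ADP formed by the decarboxylase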
NADH coupling: inhibition of NAD/NADH coupling enzymes, library profiling | coupled PK/LDH NADH assays, four targets | IC50, µM (titrated, usually from 10 µM), without a hit: top-dose inhibition | hit rate 0.02% among 65,000 | AID 774;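 active = single-dose screening hits from any of four coupled enzyme assays that gave an IC50 when retested across doses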;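 note: the DPM-DC format reads NADH fluorescence rather than 340 nm absorbance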
Spn PMK inh: blocks S. pneumoniae phosphomevalonate kinase; purified PMK, PK/LDH-coupled NADH absorbance 340 nm; inhibition, % at 10 µM; hit rate 0.49% among 65,000;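 active = top-ranked compounds by inhibition in the single 10 µM screen, taking a fixed number of the strongest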;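 note: 0% = full reaction with DMSO carrier and 100% = background rate without enzyme reaction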
A340 absorber: compounds absorbing at 340 nm; compound absorbance at 340 nm, fold over control; fold change at 10 µM; 65,000 tested, under 10 active;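 active = at 10 µM dose, initial 340 nm absorbance at least 2 fold that of control wells; inactive = change under 2 fold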;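 note: initial absorbance extrapolated from kinetic A340 decline of NADH oxidation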
Autofluor 339: intrinsic fluorescence of library compounds, ex339/em460 – biochemical, MLSMR library, data from DPM-DC assay, artefact control, profiling panel; hit rate 5.5% among 65,000; AID 709; compound autofluorescence, ex339/em460 nm, NADH buffer; active compounds read high; 1 = no-compound wells, NADH background; fluorescence fold increase at 10 µM;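 active = at 10 µM, mean starting fluorescence two-fold or more over control wells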;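 note: signal is the first read of a kinetic run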
MK inhibit: S. pneumoniae mevalonate kinase inhibition | inhibition, % at 10 µM | hit rate 0.48% among 65,000 | purified MK, PK/LDH-coupled NADH absorbance 340 nm;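 active = ranked among the strongest by inhibition in the single 10 µM screen, a fixed top-ranked set picked for dose follow-up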
* hit, by the source's call; i = inactive; . = no result given; + = active, no number.

SMILES	DPM-DC inhibit	NADH coupling	Spn PMK inh	A340 absorber	Autofluor 339	MK inhibit
CC(=O)Nc1ccc(S(=O)(=O)N2CCN(c3nc(NC4CCCC4)c4ccccc4n3)CC2)cc1	.	6%	9	1.1	2.2*	2
CCOC(=O)c1cc(=O)n2[nH]c(-c3ccc(C)cc3)cc2n1	.	13%	10	1	3.9*	15
COc1ccc(-c2nc(-c3cccs3)c(-c3cccs3)[nH]2)cc1O	i	2%	5	1.1	3*	0
COC(=O)c1[nH]c2ccc(C)cc2c1NC(=O)CN1CCN(C(=O)c2ccccc2)CC1	.	4%	6	1	2.9*	9
Cc1nc2ccccc2n2c(O)c(CC(=O)O)cc12	i	15%	42*	1	1.2	2
Nc1ccc2c3c(cccc13)CC2	.	4%	2	1	2.3*	6
N#Cc1c(-c2cccnc2)c2c([nH]c1=S)CCCC2	+	42%	0	1.1	1.2	80*
Cc1cc(=O)oc2cc(OCCSCCN3CCOCC3)ccc12	i	3%	0	1.1	1.4	7
Cc1ccc2nc(-c3ccc(SCC(=O)O)nc3)[nH]c2c1	+	17%	9	1	3.8*	8
CN1C(=O)c2ccccc2N(C)C1c1ccc2c(c1)OCO2 (stereo not given)	.	8%	7	0.98	3.9*	8
COc1ccc(C(=O)CSc2nc3nc(C)cc(C)c3c(=O)[nH]2)cc1OC	i	2%	5	1.1	1.2	0
Cc1nnc(NS(=O)(=O)c2ccc(N)cc2)s1	i	1%	2	0.99	1.1	6
CCCCCOC(=O)c1ccc(NC(=O)c2ccco2)cc1	i	5%	6	1	1.1	9
Cc1ccc(-c2nnn(CC(=O)Nc3ccccc3-c3ccccc3)n2)c(-n2cnnn2)c1	i	3%	5	0.97	1.1	4
CCCCn1c(CNC(C)=O)nc2ccccc21	i	2%	5	1	1.1	0
O=C(NCc1ccco1)c1cnn2c(C(F)(F)F)cc(-c3ccccc3)nc12	i	1%	0	1	1.2	0
COc1ccc2[nH]c3c(NCCN4CCCCC4)ncnc3c2c1	.	7%	8	1.1	3.7*	5
CCOc1ccc(S(=O)(=O)N(C)CCO)cc1-c1nc2c(C(C)(C)C)nn(C)c2c(=O)[nH]1	i	1%	1	1	1.1	3
Cc1ccc(-n2nnnc2SCC(=O)Nc2ccc3c(c2)COC3=O)cc1C	i	5%	6	1.1	1.3	4
CCC(C)(C)n1nnnc1CN(Cc1ccc(Cl)cc1)Cc1ccco1	i	3%	9	1	1.1	0
COc1cc2cc(CN(CCO)S(=O)(=O)c3ccccc3Cl)c(=O)[nH]c2cc1OC	i	15%	6	1	3.1*	8
CCCn1c(NC(=O)C2CCN(S(=O)(=O)c3cccs3)CC2)nc2ccccc21	i	6%	17	0.98	1.1	0
CCOC(=O)N1CCN(c2ccc3nnnn3n2)CC1	i	1%	0	1	1.1	4
CCCCc1nc(NCC2CCCO2)c(C#N)c2c1COC(C)(C)C2 (stereo not given)	.	5%	5	1	2.4*	4
COc1ccccc1NC(=O)CSc1nc(O)cc(=O)n1-c1ccccc1OC	+	16%	6	1	0.95	7
COc1ccc(-n2c(SCC(N)=O)nc3sc4c(c3c2=O)CCN(C)C4)cc1	i	6%	8	1.1	1.1	0
COc1ccccc1-c1nnc(SCCN2CCOCC2)n1-c1ccc(C)cc1	i	0%	0	1.1	1.1	0
O=C(Nc1ccc2nn(-c3ccccc3)nc2c1)c1ccc2c(c1)OCO2	i	5%	2	1.2	2.6*	0
CN(C)CCN(Cc1ccccc1)c1ccnc(N(C)C)c1C#N	i	22%	7	1.1	1.4	56*
COc1ccc(-c2ccc(-c3noc(-c4cccc(OC)c4)n3)c(OC)n2)cc1	.	9%	5	1.1	3.8*	12

From PubChem BioAssay
